{"source": "PubChem BioAssay AID1486", "about": "(The Scripps Research Institute Molecular Screening Center, 2009)", "note": "Among all 220,000 compounds or so, about 2,400 (1.1%) were called active. Shown is part of a subset that was picked to be rich in actives. Unmarked numbers belong to inactive results.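 The calls were made as follows: active = inhibition above a per-campaign cutoff, the mean inhibition of all tested compounds plus 3 SD (cut at about 27% in these data); inactive = the rest.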"}
{"experiment": "growth loss in parental Ba/F3 cells – cell-based, murine pro-B, CellTiter-Glo luminescence, counter-screen for JAK2V617F inhibitor project (AID 1486);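 also: 0% = DMSO wells and 100% = JAK Inhibitor I control wells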", "settings": "Ba/F3 parental viability, CellTiter-Glo ATP luminescence; at 5.6 µM; stronger effect = higher value"}
{"smiles": "CCn1c2ccccc2c2cc(NC(=O)CNC)ccc21", "inhibition": "3.93%"}
{"smiles": "Cc1cccc(NC(=S)N2CCCC(c3nc4ccccc4[nH]3)C2)c1", "note": "(stereo not given)", "inhibition": "5.36%"}
{"smiles": "CC(=O)N/C(=C/c1ccc(OC(F)F)cc1)C(=O)O", "inhibition": "6.54%"}
{"smiles": "CCCCCc1ccc(-c2ccc(C(=O)O)cc2)nc1", "inhibition": "6.06%"}
{"smiles": "COc1ccc(C(=O)CN(C(=O)c2ccc(Cl)cc2)N2C(=O)c3ccccc3C2=O)cc1", "inhibition": "-0.72%"}
{"smiles": "Cc1ccc2nc(C)cc(N/N=C/c3ccc(F)cc3)c2c1", "inhibition": "8.42%"}
{"smiles": "Cc1cc(/C=N/Nc2ccc([N+](=O)[O-])cn2)c(C)n1-c1cccc(C(=O)O)c1", "inhibition": "-1.49%"}
{"smiles": "Cc1csc(NC(=O)NC2(C(F)(F)F)Oc3ccccc3O2)n1", "inhibition": "13.6%"}
{"smiles": "Cc1cc(C(=O)CSc2nc(N)cc(=O)[nH]2)c(C)n1CCc1ccc(Cl)cc1", "inhibition": "6.39%"}
{"smiles": "Cc1ccc(CN2CCN(Cc3ccccc3-c3ccco3)CC2CCO)o1", "note": "(stereo not given)", "inhibition": "6.27%"}
{"smiles": "CCOC(=O)c1cc(-c2nnc(-c3cc(OC)c(OC)c(OC)c3)o2)c(C)nc1C", "inhibition": "3.72%"}
{"smiles": "CCOC(=O)c1ccc(NC(=O)Cn2cnc3cc(C)c(C)cc32)cc1", "inhibition": "58.4% (active)"}
{"smiles": "CCc1[nH]nc(C(=O)N2CCCC(CNS(=O)(=O)c3cccs3)C2)c1C", "note": "(stereo not given)", "inhibition": "6.5%"}
{"smiles": "CC1(C)C=C2[C@H]3CC[C@@H]4[C@@]5(C)CCC(=O)C(C)(C)[C@@H]5CC[C@@]4(C)[C@]3(C)CC[C@@]2(C(=O)O)CC1", "inhibition": "4.85%"}
{"smiles": "COc1cc(/C=N\\Nc2ccc([N+](=O)[O-])cn2)ccc1OCC(=O)O", "inhibition": "10.2%"}
{"smiles": "COc1ccc(OCCC(=O)c2ccc(OC)cc2)cc1", "inhibition": "-3.65%"}
{"smiles": "CCc1ccc(-n2c(SCc3cc(=O)n4cc(Br)ccc4n3)nc3[nH]ncc3c2=O)cc1", "inhibition": "3.56%"}
{"smiles": "CCCCCn1c(=O)c(C(=O)OCC)c(Cl)c2ccccc21", "inhibition": "-3.36%"}
{"smiles": "COCC(C)n1c(C)cc(C(=O)COc2ccc(C)nc2[N+](=O)[O-])c1C", "note": "(stereo not given)", "inhibition": "3.84%"}
{"smiles": "Cc1ccc(NC(=O)OCc2cncs2)cc1", "inhibition": "8.02%"}
{"smiles": "Oc1ccc(N=Nc2nccs2)c(O)c1", "inhibition": "0.92%"}
{"smiles": "Cc1ccc(/C=N/NC(=S)Nc2cccc(S(=O)(=O)N(C)C)c2)o1", "inhibition": "2.16%"}
{"smiles": "COc1ccc(NC(=O)/C(Cl)=C(/Cl)S(=O)Cc2ccc(C)cc2)cn1", "note": "(stereo not given)", "inhibition": "103% (active)"}
{"smiles": "CC(C)C(C)(C#N)NC(=O)CSc1nncn1-c1ccccc1", "note": "(stereo not given)", "inhibition": "6.72%"}
{"smiles": "N#CC1=C(N)Oc2[nH]c(=S)[nH]c(=O)c2C12C(=O)Nc1ccccc12", "note": "(stereo not given)", "inhibition": "1.28%"}
{"smiles": "Cc1ccc(OCC(=O)N/N=C\\c2ccco2)c(C)c1", "inhibition": "-2.78%"}
{"smiles": "CCCCN(C)c1ccc([N+](=O)[O-])cc1", "inhibition": "8.6%"}
{"smiles": "COc1ccc(-c2nn(C)c(=O)c3ccccc23)cc1NC(=O)COc1ccccc1", "inhibition": "-0.19%"}
{"smiles": "CC1CCN(c2c(NCc3ccc(C(=O)NCc4ccccc4)cc3)c(=O)c2=O)CC1", "inhibition": "-0.24%"}
{"smiles": "COc1cc(NS(=O)(=O)c2ccc(NC(C)=O)cc2)cc(OC)c1", "inhibition": "6.53%"}
{"smiles": "O=C(NC(Nc1nc2ccc([N+](=O)[O-])cc2s1)(C(F)(F)F)C(F)(F)F)c1ccccc1", "inhibition": "53.4% (active)"}
{"smiles": "CC(NC(=O)c1cccc2ccccc12)c1ccc2c(c1)CCCC2", "note": "(stereo not given)", "inhibition": "46.5% (active)"}
{"smiles": "Cc1c(/C=N\\NC(=O)c2cc3ccccc3o2)c2ccccc2n1C", "inhibition": "41.3% (active)"}
{"smiles": "CCCc1ccc(C(=O)[C@@H]2[C@@H](C(C)=O)N3c4ccc(F)cc4C=C[C@@H]3[C@@]23C(=O)Nc2ccccc23)cc1", "inhibition": "-6.87%"}
{"smiles": "COc1ccc(-c2csc(NC3OC(=O)c4ccccc43)n2)cc1", "note": "(stereo not given)", "inhibition": "-1.11%"}
{"smiles": "COc1ccc(NC(=O)C(CC(C)C)NS(=O)(=O)c2ccc3c(c2)CCN3C(C)=O)cc1OC", "note": "(stereo not given)", "inhibition": "1.81%"}
{"smiles": "COC(=O)[C@H](Cc1ccccc1)NC(=O)[C@@H]1C[C@H]1[C@@H](NC(=O)OCc1ccccc1)c1ccccc1", "inhibition": "1.6%"}
{"smiles": "C=CCNC(=S)NNC(=O)c1cc(Cl)ccc1OC", "inhibition": "2.83%"}
{"smiles": "COc1ccc(Nc2cc(=O)n(-c3ccccc3)c3c2c(=O)n(C)c(=O)n3C)cc1", "inhibition": "4.99%"}
{"smiles": "CCN1CCN(CCNC(=O)c2ccc(/C=C3/Sc4ccccc4N(Cc4cccc(C)c4)C3=O)cc2)CC1", "inhibition": "13.1%"}
{"smiles": "COc1ccc2nc(/N=C(\\N)NC(=O)Nc3ccccc3)nc(C)c2c1", "inhibition": "31.6% (active)"}
{"smiles": "Nc1ccc(C(=O)OCC(=O)NC2CCS(=O)(=O)C2)cc1[N+](=O)[O-]", "note": "(stereo not given)", "inhibition": "-1.89%"}
{"smiles": "Cc1cc(NC(=O)CN2C(=O)NC(C)(CCc3ccccc3)C2=O)no1", "note": "(stereo not given)", "inhibition": "-0.49%"}
{"smiles": "COc1ccc(Nc2oc(-c3ccccc3Cl)nc2C#N)cc1", "inhibition": "29.4% (active)"}
{"smiles": "Brc1ccc(-c2nn[nH]n2)cc1", "inhibition": "0.72%"}
{"smiles": "CCCOc1ccccc1C1CC(=O)Nc2cc3c(cc21)OCO3", "note": "(stereo not given)", "inhibition": "71.8% (active)"}
{"smiles": "CCCCCCCCn1c2c(c(=N)c3c1CCC3)CCCC2", "inhibition": "88.4% (active)"}
{"smiles": "C=C(C)Cn1c(SCC(=O)NCc2ccco2)nc2sc3c(c2c1=O)CCC3", "inhibition": "1.93%"}
{"smiles": "COc1ccc(-n2c(SCC(=O)NCc3ccco3)nnc2-c2c[nH]c3ccccc23)cc1", "inhibition": "7.39%"}
{"smiles": "COc1ccc(-c2cc(C(=O)NCc3ccco3)no2)cc1OC", "inhibition": "4.7%"}
{"smiles": "Cc1ccc(C)c(NC(=O)c2ccc(OC(=O)c3ccco3)cc2)c1", "inhibition": "5.55%"}
{"smiles": "Oc1c(C(c2ccccn2)N2CCOCC2)ccc2cccnc12", "note": "(stereo not given)", "inhibition": "2.22%"}
{"smiles": "CCOC(=O)c1cn(Cc2cccc(C)c2)nn1", "inhibition": "2.15%"}
{"smiles": "COC(=O)c1ccc(NC(=S)Nc2cccc(C)n2)cc1", "inhibition": "-3.59%"}
{"smiles": "CCOc1cc(C(=O)N2CCc3cc(OC)c(OC)cc3C2)ccc1OC(F)F", "inhibition": "78.2% (active)"}
{"smiles": "COc1ccc(C(=O)C[n+]2ccc(N)c(C)c2C)cc1", "inhibition": "74.6% (active)"}
{"smiles": "CN(Cc1cccnc1)C(=O)c1cc(COc2ccc3ncccc3c2)on1", "inhibition": "84.6% (active)"}
{"smiles": "CC(O)C(NS(=O)(=O)c1ccc(Cl)cc1)C(=O)OCc1cc([N+](=O)[O-])cc2c1OCOC2", "note": "(stereo not given)", "inhibition": "4.65%"}
{"smiles": "Cc1ccc(NC(=O)Nc2ccccc2)c(Br)c1", "inhibition": "5.76%"}
{"smiles": "Cc1ccccc1OCC(=O)Nc1nc(C)c(C(=O)N(C)C)s1", "inhibition": "7.55%"}
{"smiles": "CCN1/C(=C\\c2ccc3ccccc3[n+]2CC)Sc2cc(C)ccc21", "inhibition": "88.7% (active)"}
{"smiles": "C[n+]1ccc(/C=C/c2c[nH]c3ccccc23)cc1", "inhibition": "75.7% (active)"}
{"smiles": "COC(=O)c1cc(NC(=O)c2ccco2)ccc1N1CCOCC1", "inhibition": "1.48%"}
{"smiles": "Cc1cc(C(=O)CSc2nc(N)cc(=O)[nH]2)c(C)n1-c1cccc(F)c1", "inhibition": "4.66%"}
{"smiles": "C=CCNC(=S)N/N=C/c1ccc(C)s1", "inhibition": "-10.6%"}
{"smiles": "CC(=O)NCc1ccc(S(=O)(=O)NC2CCN(Cc3ccccc3)CC2)cc1", "inhibition": "-3.37%"}
{"smiles": "Brc1ccc2ncnc(NCc3cccnc3)c2c1", "inhibition": "-4.51%"}
{"smiles": "COc1ccc(Cl)cc1CSc1ncn[nH]1", "inhibition": "-3.75%"}
{"smiles": "CC(=O)NC(=S)Nc1ccc(NC(=S)NC(=O)c2ccc([N+](=O)[O-])cc2)cc1", "inhibition": "-2.36%"}
{"smiles": "COc1ccc(NS(=O)(=O)c2ccc(Oc3c(C#N)cccc3C#N)cc2)cc1", "inhibition": "42% (active)"}
{"smiles": "CC(=O)c1ccc(Oc2cc(C)nc(-n3nc(C)cc3C)n2)cc1", "inhibition": "73.9% (active)"}
{"smiles": "Cc1cc(C)cc(OCC(=O)NNC(=O)CCN2C(=O)c3ccccc3C2=O)c1", "inhibition": "5.47%"}
{"smiles": "O=C1CCCCC1C(=O)c1ccccc1", "note": "(stereo not given)", "inhibition": "0.06%"}
{"smiles": "Cc1cc(C)cc(OCC(=O)Nc2ccc(S(=O)(=O)Nc3ccccn3)cc2)c1", "inhibition": "-1.55%"}
{"smiles": "CN(C(=O)COc1ncnc2c1cnn2-c1ccccc1)C1CCCCC1", "inhibition": "-1.06%"}
{"smiles": "CCCCNS(=O)(=O)c1ccc(S(=O)(=O)n2cnc3ccccc32)cc1", "inhibition": "1.68%"}
{"smiles": "CC(=O)Nc1ccc(/C=N/Nc2ccc(C(=O)c3c(C)cc4ccccn34)cc2[N+](=O)[O-])cc1", "inhibition": "-11.2%"}
{"smiles": "CCOc1ccc(S(=O)(=O)Nc2ccc(S(=O)(=O)Nc3cc(OC)ccc3OC)cc2)cc1", "inhibition": "5.24%"}
{"smiles": "CCCCCCCC(=O)OC(CN1CCCCCC1)CN1CCCC1=O", "note": "(stereo not given)", "inhibition": "2.21%"}
{"smiles": "O=C(CSc1nc2cc3c(cc2c(=O)n1CCC1=CCCCC1)OCO3)NCc1ccco1", "inhibition": "33.2% (active)"}
{"smiles": "Cc1ccc(-c2cc(=O)c3ccc(F)cc3[nH]2)cc1", "inhibition": "0.37%"}
{"smiles": "CCN(CC)c1ccc(/C=N/NC(=O)c2cnccn2)c(O)c1", "inhibition": "34.4% (active)"}
{"smiles": "COc1cccc(C(=O)Nc2ccc(NC(=O)c3ccco3)cn2)c1", "inhibition": "-2.07%"}
{"smiles": "COc1ccccc1NC1=NC2(CCCC2)N=C(N)N1", "inhibition": "10.5%"}
{"smiles": "COc1cccc(-n2c(SCC(=O)c3c[nH]c4ccccc34)nc3ccccc3c2=O)c1", "inhibition": "3.88%"}
{"smiles": "Cc1cc(Nc2ccc(Cl)cc2)nc(N2CCOCC2)n1", "inhibition": "-1.08%"}
{"smiles": "CSC(=S)N/N=C/c1c[nH]c2ccccc12", "inhibition": "3.36%"}
{"smiles": "CCCCNc1nc2c(c(=O)n(C)c(=O)n2C)n1Cc1cccc(OC)c1", "inhibition": "48.4% (active)"}
{"smiles": "Cc1ccc(C(=O)N/N=C\\c2cc(Br)c(Br)o2)cn1", "inhibition": "1.1%"}
{"smiles": "CC(C)(C)c1nnc(NC(=O)C2c3ccccc3Oc3ccccc32)s1", "inhibition": "0.88%"}
{"smiles": "CC(C)c1cc(CN2CCOCC2)cc(C(C)C)c1O", "inhibition": "-1.01%"}
{"smiles": "Cc1ccc(S(=O)(=O)CC(=O)Nc2c(C)n(C)n(-c3ccccc3)c2=O)cc1", "inhibition": "7.55%"}
{"smiles": "N#C/C(=C\\c1ccc(N2CCOCC2)o1)C(=O)N1CCOCC1", "inhibition": "4.08%"}
{"smiles": "CCOc1cccc(-c2nnc3sc(COc4ccc(OC)cc4)nn23)c1", "inhibition": "3.78%"}
{"smiles": "O=[N+]([O-])c1cccc(Nc2c3ccccc3nc3ccccc23)c1", "inhibition": "2.06%"}
